# Compounds with a hit are over-represented: about 10% of the library has one in this group of screens.
# VDR inhibitor = vitamin D3 receptor (human) inhibition | 0.93% of 400,000 active | VDR-SRC2-3 peptide fluorescence polarization, 2 h | Potency, µM, usual class: inhibitors | P11473
#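 The screen uses fluorescence polarization to detect compounds that interfere with recruitment of the SRC2-3 coactivator peptide to VDR; plates are read after 2 h at room temperature.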
# CCT chaperon mod = changes cytosolic chaperonin activity. purified chaperonin ATPase assay, HTRF ADP detection, 30 min. activity change, % (test concentration not listed), hits read low. 0.3% of 360,000 active. AID 651819; in the data active means activity change below about -30%
#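 First, chaperonin was dispensed at 40 nM or 20 nM final depending on batch activity. Next, compounds were pinned at 76 uM and ATP added at 10 uM. After 30 min at 37 °C, ADP detection reagents ran 30 min at ambient temperature.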
# Sfp PPTase inh = Sfp phosphopantetheinyl transferase inhibition. Q9F4F7. Biochemical Sfp PPTase activity, qHTS. Potency, µM, most hits filed as inhibitors. 3.5% of 310,000 active. AID 1490;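 further: the enzyme is Sfp with the accession as filed and its product quenches rhodamine fluorescence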
#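 Step 1, compound plus 15 nM Sfp-PPTase, 15 min, room temperature. Step 2, add rhodamine-CoA (5 uM) and BHQ-2-YbbR (12.5 uM). Step 3, read 525/598 nm fluorescence at 0 and 30 min.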
# Mm-Cpn inhibitor = inhibitors of Methanococcus maripaludis chaperonin TRiC (MmCpn). AID 504842. Potency, µM (series often up to 76.9 µM), hits mostly inhibitors. 0.031% of 330,000 active. purified Mm-Cpn ATPase, ADP Transcreener TR-FRET; further: nearly all actives have a fitted effect of over 80% in size
#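 ATP (10 uM final) was added to archaeal chaperonin (25 nM final) after 10 min exposure to test compound at 37°C; after 30 min further incubation, ADP was detected by competitive TR-FRET.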
# PLK1 PBD inh = PLK1 (human) polo-box domain binding inhibition. P53350. Plk1 PBD binding of FITC phosphopeptide, fluorescence polarization. Potency, µM, most hits filed as inhibitors. 2.8% of 360,000 active; further: series mostly up to about 57 µM; nearly all actives have a fitted effect of over 65% in size
# G9a block = inhibitors of human histone lysine methyltransferase G9a | G9a H3K9 monomethylation, AlphaScreen, 2 h | Q96KQ7 | 8.8% of 350,000 active | Potency, µM (series often up to 102 µM), most hits filed as inhibitors; further: nearly all actives have a fitted effect of over 75% in size
# Target sequence (Q96KQ7 913-1193 limits assumed): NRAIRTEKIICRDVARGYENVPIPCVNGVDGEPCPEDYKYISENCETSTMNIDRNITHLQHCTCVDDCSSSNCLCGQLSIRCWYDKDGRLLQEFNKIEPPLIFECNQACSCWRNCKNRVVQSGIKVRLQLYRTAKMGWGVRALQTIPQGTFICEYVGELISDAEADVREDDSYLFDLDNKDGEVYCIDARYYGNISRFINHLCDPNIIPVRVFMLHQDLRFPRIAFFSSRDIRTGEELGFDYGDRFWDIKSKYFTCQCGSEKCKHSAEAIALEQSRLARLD
#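 AlphaScreen detection with an anti-monomethyl H3K9 antibody quantified product after a 2 h room-temperature reaction containing 500 nM biotinylated H3K9 peptide, 20 µM SAM and 20 nM enzyme, which had been preincubated 15 min with compound.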
# Hits are given with their value; 0 = inactive; ? = inconclusive; - = not tested or not shown; ! = not active in a repeat; [ ] = remark or other dose. Unless noted, the call rests on the fitted dose curve; in most records, active means well fitted curve in the direction sought with a large enough effect; inconclusive means small, poorly fitted or top-dose-only effect, or another doubt; inactive means no such curve, though single readings can be large; an effect the other way counts as inactive or inconclusive.
SMILES,VDR inhibitor,CCT chaperon mod,Sfp PPTase inh,Mm-Cpn inhibitor,PLK1 PBD inh,G9a block
COc1cccc(OC)c1OCCNC(C)(C)C,0,0,0,0,0,-
c1ccc(C[n+]2cccc3c4ccccc4ccc32)cc1,0,0,0,0,0,-
CCN(C(=O)c1cc2c(s1)-c1ccccc1OC2)c1cc(Cl)ccc1OC,0,-,-,-,-,0
CCN1CCN(CC(=O)Nc2cc(F)ccc2C)CC1,0,0,0,0,0,0
CCN1C(=O)/C(=C2\SC(=S)N(NC(=O)c3ccccc3O)C2=O)c2ccccc21,0,0,0,0,0,16µM
C=CCn1c(Cc2ccccc2)n[nH]c1=S,0,0,0,0,0,-
Cc1ccc(NC(=O)N2CCN(Cc3nc4ccc(C)cc4o3)CC2)c(Cl)c1,0,-,-,-,-,0
CCOC(=O)CNC(=O)CSc1nc2sc(C)c(C)c2c(=O)n1C,0,0,0,0,0,45µM
COc1ccc(N(CC(=O)N/N=C/c2ccco2)S(=O)(=O)c2ccccc2)cc1,0,0,0,0,0,50µM
Fc1ccccc1Nc1nc2c(s1)CCc1ccccc1-2,-,-,3.16µM,0,-,6.31µM
COc1ccc(C(=O)NC(=S)SCC(=O)O)cc1,0,0,50.1µM,0,18.9µM,-
CCN(CC)c1ccc(Nc2nc(N3CCOCC3)c3ccccc3n2)cc1,0,0,?,0,0,2.24µM
Cc1cc(C)cc(NC(=O)CSc2oc(-c3ccccc3)nc2S(=O)(=O)c2ccccc2)c1,0,-,-,-,-,0
CCC1CCCCN1C(=O)CSc1nc2c(cnn2-c2ccc(C)cc2)c(=O)[nH]1 (configuration not stated),0,0,0,0,0,56.2µM
COc1cccc([C@@H]2Oc3ccc(OC)cc3C(=O)[C@H]2OC(=O)Nc2ccc(OC(F)F)cc2)c1,0,-,0,-,-,-
CCc1cc[n+](C(C(=S)Nc2cccc(C)c2)=C([O-])c2ccc(C)c([N+](=O)[O-])c2)cc1,0,0,-,-,0,-
Cc1ccccc1OCC(=O)OCc1cc(=O)n2nc(-c3cccs3)sc2n1,0,-,-,-,-,0
COc1ccc([N+](=O)[O-])cc1NC(=S)NC(NC(C)=O)C(Cl)(Cl)Cl (configuration not stated),0,0,0,0,27µM,40µM
COc1cccc(C2/C(=C(\O)c3ccc4c(c3)OCO4)C(=O)C(=O)N2CCN(C)C)c1OC (configuration not stated),0,0,0,0,0,?
COC(=O)C1CSc2[nH]c(=O)sc2C1c1ccc(O)c(OC)c1 (configuration not stated),0,0,56.2µM,0,?,14.1µM
O=C(CC(c1ccc(F)cc1)c1ccco1)Nc1nccs1 (configuration not stated),0,0,0,0,0,28µM
O=C(O)c1cccc(NC(=S)NC(NC(=O)c2cccc([N+](=O)[O-])c2)C(Cl)(Cl)Cl)c1 (configuration not stated),0,0,0,0,0,50.1µM
COc1ccc(C(=O)N2CCN(Cc3ccccc3C(F)(F)F)CC2)cc1,0,0,0,0,0,20µM
CCOc1ccccc1N(C)C(=O)Cn1cnc2onc(-c3ccc(F)cc3)c2c1=O,0,-,-,-,-,0
COc1cc(/C=N/Nc2ccc(Cl)c(C(=O)O)c2)ccc1OC(=O)c1ccco1,0,0,0,0,0,22µM
SMILES,VDR inhibitor,CCT chaperon mod,Sfp PPTase inh,Mm-Cpn inhibitor,PLK1 PBD inh,G9a block
COc1cccc(CNC(=O)c2sc3ncccc3c2-n2c(C)ccc2C)c1OC,0,-,-,-,-,?
COc1ccccc1-c1cncnc1NCc1ccccc1,?,-,0,-,-,0[0.501 µM]
CCc1nnc(NC(=O)c2nc(S(C)(=O)=O)ncc2Cl)s1,0,-,-,-,-,7.08µM
CC(CNC(=O)CN1C(=O)COc2ccc(S(=O)(=O)N3CCCCCC3)cc21)c1ccccc1 (configuration not stated),0,-,-,-,-,0
O=C(CN1CCOCC1)N/N=C/c1ccccc1,0,0,0,0,0,0
CC(NC(=O)c1ccc(NC(=O)c2nsc3ccccc23)cc1)c1ccccc1 (configuration not stated),0,-,-,-,-,0
COc1ccc(C2Nc3ccc(NC(=O)CO)cc3C(=O)N2Cc2cccc(Cl)c2)cc1COc1ccc(NC(C)=O)cc1 (configuration not stated),0,-,-,-,-,-
COc1ccc(-c2nnc3n2N=C(c2c(OC)cccc2OC)CS3)cc1,-,-,0,-,-,-
O=C(CN(CCc1ccccc1)C(=O)CNS(=O)(=O)c1ccccc1)NCc1ccco1,0,0,0,0,0,0
CCCC(=O)OC[C@@H](OC(=O)CCC)[C@@H](OC(=O)CCC)[C@H](Cn1c2nc(=O)[nH]c(=O)c-2nc2cc(C)c(C)cc21)OC(=O)CCC,?,-,0,-,-,0[12.7 µM]
COc1cc(NC(=O)c2nc(-c3ccncc3)no2)cc(OC)c1OC,0,-,-,-,-,0
COc1cc2[nH]c(=S)nc(NCCc3ccc(C)cc3)c2cc1OC,0,0,0,0,30µM,0
CC1CCN(CC[C@H]2CCCN2S(=O)(=O)c2cccc(O)c2)CC1,0,0,0,0,0,25µM!
O=C(CCl)Nc1c2c(nn1-c1ccccc1)CSC2,?,0,0,0,26.7µM,0
Nc1c(-c2nc(-c3ccccc3Cl)no2)nnn1-c1ccccc1F,0,-,-,-,-,0
C[C@]12C[C@@](C)(C=C1/C=C/c1ccccc1)C(=O)C[C@H]2c1ccccc1,0,-,0,-,-,-
CSC1=NC(C)(C)C=C(/C=C/c2ccc(Cl)cc2Cl)N1,?,0,0,0,?,50µM
O=C(O)C1CSC2(CCN(Cc3ccccc3)CC2)N1 (configuration not stated),0,0,50µM,0,0,7.1µM
C=CCn1c(SCC(=O)c2ccccc2)nnc1-c1cc2ccccc2o1,0,0,0,0,0,50µM
CC(C)Oc1ccc(CNS(=O)(=O)c2ccc(-c3cc(C(F)(F)F)on3)s2)cc1,0,-,-,-,-,0
COC(=O)c1c(-c2ccc(C)cc2)csc1NC(=S)NC(=O)c1cc(OC)cc(OC)c1,0,0,?,0,0,25.1µM
CN(c1ccc(F)cc1)S(=O)(=O)N1CCCC(C(=O)NCCc2ccccc2)C1 (configuration not stated),0,-,-,-,-,0
CN1c2ccccc2Sc2cc(N)ccc21,0,0,0,0,0,1.1µM

# Assay outcomes (PubChem)
